# Results filed as inconclusive are left out. A number with no mark means an inactive call. Active and inactive are the calls of the source. Calls follow the shape of the dose curve; as a rule, active = well fitted curve in the direction sought with a large enough effect; inconclusive = small, poorly fitted or top-dose-only effect, or another doubt; inactive = no such curve, though single readings can be large or run the other way.
# Test: Confirmation Concentration-Response Assay for Inhibitors of Tau Fibril Formation, Total Fluorescence Counterscreen for Fluorescence Polarization
# Conditions: Alexa594-tau K18 total fluorescence counterscreen, interference, tau K18 with P301L mutation; series mostly up to 100 µM; fluorescence change, negative = quenching: at the top concentration
# Source text: NIH Molecular Libraries Probe Production Network [MLPCN] NIH Chemical Genomics Center [NCGC] MLPCN Grant: X01 MH083262-01 Assay Provider: Carlo Ballatore, University of Pennsylvania NCGC Assay Overview: The microtubule-associated protein tau is an abundant protein in the axons of neurons that stabilizes microtubules. With its ability to modulate microtubule dynamics, tau contributes directly or indirectly, to key structural and regulatory cellular functions. Particularly important is the influence tau exerts on axonal transport, which allows signaling molecules, trophic factors and other essential cellular constituents to travel along the axons. Under pathological conditions, tau becomes sequestered into insoluble aggregates called neurofibrillary tangles. This phenomenon is believed to have pathological consequences by promoting axonal transport deficits that ultimately lead to synaptic dysfunction and neuronal loss. To identify inhibitors of tau aggregation, a heparin-induced tau fibril formation assay was used that employed a recombinantly expressed fragment of tau, K18 (Q242-E372), bearing a P301L mutation (Gustke et al. 1994; Hong et al. 1998). […] Total fluorescence (555 nm excitation and 632 nm emission) was measured to identify fluorescent or absorbent compounds at this wavelength. Such compounds may be artifacts that interfere with the Alexa 594 Tau fluorescence polarization assay. Gustke, N., B. Trinczek, et al. (1994). "Domains of tau protein and interactions with microtubules." Biochemistry 33(32): 9511-22. Hong, M., V. Zhukareva, et al. (1998). "Mutation-specific functional impairments in distinct tau isoforms of hereditary FTDP-17." Science 282(5395): 1914-7. Li, W. and V. M. Lee (2006). "Characterization of two VQIXXK motifs for tau fibrillization in vitro." Biochemistry 45(51): 15692-701. von Bergen, M., S. Barghorn, et al. (2001). "Mutations of tau protein in frontotemporal dementia promote aggregation of paired helical filaments by enhancing local beta-structure." J Biol Chem 276(51): 48165-74.
# For screening, 2 uL/well human K18 P301L (15 uM unlabeled and 0.24 uM Alexa 594-labeled tau final concentrations) in reagent buffer (100 mM sodium acetate pH 7) was dispensed into black solid 1536-well plates (Grenier) using a solenoid-based dispenser. Following transfer of 23 nL compound or DMSO vehicle by a pin tool, 2 uL/well heparin (20 uM final concentration) in reagent buffer was added and the plate centrifuged 15 s at 1000 RPM. Plates were incubated 6 hr at 37 C and then 1 uL/well ThT (30 uM final concentration) was added. After a 1 hr ambient incubation, the plates were read by an Envision (Perkin Elmer) to monitor Alexa 594 FP (555 nm excitation and 632 nm emission). Keywords: NIH Roadmap, MLPCN, MLI, MLSMR, NCGC, qHTS, tau, tauopathies, Alzheimer's disease, fibril, neurodegeneration, aggregation
SMILES,"fluorescence change, negative = quenching",Potency
O=C(Nc1sc2c(c1C(=O)Nc1cccc(Cl)c1)CCCC2)c1cccs1,-14.5% [at 57.1 µM],–
CCN(c1ccccc1)S(=O)(=O)c1nnc(NC(=O)C(C)(C)C)s1,-3.33%,–
CCOC(=O)c1c(N)sc2c1CN(C)CC2,14% [at 57.1 µM],–
CCOC(=O)c1nn(-c2ccc(OC)cc2)c(=O)c2c(N)scc12,–,inactive
CC1CCc2c(sc(NC(=O)Cc3ccccc3)c2C(=O)Nc2ccc(Cl)cc2)C1 (stereo not given),-0.241% [at 57.1 µM],–
Cn1ncc(Cl)c1C(=O)Nc1cccc(Cl)c1,8.4%,–
COc1cc(/C=N/N=C2/NC(=O)C(CC(=O)O)S2)ccc1OCc1ccc(Cl)cc1 (stereo not given),22.5%,–
CCn1c(CSc2nccn2C)nc2cc(C(=O)O)ccc21,35.7%,–
CCOC(=O)c1nn(-c2ccccc2)c(=O)c2c(N)scc12,–,inactive
COc1ccc(NC(=O)Cn2cc(S(=O)(=O)N3CCN(c4ccccc4F)CC3)c3ccccc3c2=O)cc1Cl,-2.65%,–
O=C(Cc1ccccc1)Nc1sc2c(c1C(=O)Nc1cccc(Cl)c1)CCCC2,-7.93% [at 57.1 µM],–
Cc1cc2c(NC(=O)Nc3ccccc3)cccc2nn1,-20.3%,–
Nc1c(-c2ccncc2)cc[nH]c1=O,-12.5%,–
COc1ccc(OC)c(NC(=O)c2c(NCc3cccs3)sc3c2CCCC3)c1,-28.3% [at 57.1 µM],–
Cc1cccc(NC(=O)c2c(NC(=O)c3ccccc3)sc3c2CCCC3)c1,-10.3% [at 57.1 µM],–
CN(C)S(=O)(=O)c1cccc(N=C2NN=C(c3ccccc3)CS2)c1,-15.9%,–
COC(=O)CSc1nc2ccc(NC(=O)CSc3nnnn3Cc3ccccc3)cc2s1,-2.92%,–
Cc1ccc(-c2ccc(/C=N/N=C3/NC(=O)C(CC(=O)O)S3)o2)c([N+](=O)[O-])c1 (stereo not given),4.37%,–
COc1cccc(/C=C2/SC(=S)N(CC(=O)Nc3nnc(C)s3)C2=O)c1,-9.01% [at 57.1 µM],–
O=C(Cc1ccccc1)Nc1sc2c(c1C(=O)Nc1ccc(Br)cc1)CCCC2,-4.5% [at 57.1 µM],–

SMILES,"fluorescence change, negative = quenching",Potency
COc1ccc(NC(=O)C2CCN(S(=O)(=O)c3c(C)noc3/C=C/c3cccs3)CC2)cc1Cl,-12.3%,–
O=C(Nc1ccccc1)Nc1ccccc1,-10.9%,–
Cc1ccc(NC(=O)c2c(NC(=O)Cc3ccccc3)sc3c2CCCC3)cc1,-4.68% [at 57.1 µM],–
CCOC(=O)N1CCN(C(=O)CN2C(=O)/C(=C\c3cccc(OC)c3)SC2=S)CC1,-16.9% [at 57.1 µM],–
O=C(Cn1c(=O)c(CNc2ccccc2)cc2cc3c(cc21)OCCO3)Nc1ccccc1Cl,-14.4%,–
O=C(NCCCO)Nc1ccc2nc(-c3ccco3)c(-c3ccco3)nc2c1,–,3.16 µM [quencher] (active)
O=C(O)CC1S/C(=N/N=C/c2ccc(-c3ccc(Cl)cc3[N+](=O)[O-])o2)NC1=O (stereo not given),3.16%,–
COc1ncc(-c2ccccc2)cc1N,-2.67% [at 57.1 µM],–
NC(=O)c1nn(-c2ccccc2)c(=O)c2c(N)scc12,1.1% [at 57.1 µM],–
CC(=O)Nc1sc(C)c2cnn(-c3ccccc3)c(=O)c12,4.58% [at 57.1 µM],–
COc1cccc(/C=C2/SC(=S)N(CC(=O)Nc3nccs3)C2=O)c1,-19.7% [at 57.1 µM],–
COc1ccc(-n2nc(C(=O)O)c3csc(N)c3c2=O)cc1,-15.8% [at 57.1 µM],–
O=C(CSc1nc2scc(-c3ccco3)c2c(=O)n1-c1ccccc1)N1CCOCC1,-2.9% [at 57.1 µM],–
CC(C)c1ccc(NS(=O)(=O)c2ccc3[nH]cc(C(=O)NCCc4ccccc4)c(=O)c3c2)cc1,-9.83%,–
Cn1cc(Cl)c(C(=O)Nc2cccc(Cl)c2Cl)n1,2.07%,–
Nc1scc2c(CO)nn(-c3ccccc3)c(=O)c12,-2.64% [at 57.1 µM],–
Nc1scc2c(C(=O)N3CCOCC3)nn(-c3ccccc3)c(=O)c12,-0.72% [at 57.1 µM],–
COc1ccc2oc(-c3ccc(NC(=O)c4ccc(N5CCOCC5)c([N+](=O)[O-])c4)cc3)nc2c1,-3.8%,–
COC(=O)c1c(NC(=O)CCCOc2cccc(C)c2)sc2c1C(C(=O)OC)CC2 (stereo not given),2.92%,–
CN(C)C(=O)c1ccc(-c2cc[nH]c(=O)c2N)cc1,-10.2%,–

# Source: PubChem BioAssay AID1694 (National Center for Advancing Translational Sciences (NCATS), 2009)
